Laboratory results published in the supplement of paper PMC7695840.
Counter-ions that a name gives are not always drawn.

Tested on: Staphylococcus aureus MW2 (mecA+)
Assay: normalized DsRed fluorescence (growth of mecA+ strain) (fraction of control range); higher = more growth of mecA+ strain
Settings: compound concentration: 150 uM; cefoxitin: subinhibitory; fluorescent label: DsRed
How it was run: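 Compound at 150 μM (1.5% DMSO) in 1536-well plates received 5 µL/well of pre-induced S. aureus MW2 cells mixed 1:1, gene-carrying with DsRed and gene-deleted with GFP, in LB with a daily-set subinhibitory antibiotic dose, single replicate. After 20 h unshaken at 37 °C, 90% humidity, DsRed (540/590) and GFP (485/520) were measured and scaled per plate between single-strain control medians. Plates with high untreated ratios and rows with DsRed/GFP >10 were excluded.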

SMILES	normalized DsRed fluorescence
Nc1nc(NC2CC2)c2ncn([C@H]3C=C[C@@H](CO)C3)c2n1	0.69
C1CCN2C[C@@H]3C[C@@H](CN4CCCC[C@@H]34)[C@H]2C1	0.556
CCN1CC(CCN2CCOCC2)C(c2ccccc2)(c2ccccc2)C1=O (stereo not given)	0.634
COC1=CC(=O)C[C@@H](C)[C@]12Oc1c(Cl)c(OC)cc(OC)c1C2=O	0.425
O=C(OOC(=O)c1ccccc1)c1ccccc1	0.519
N[C@@H](Cc1ccc(O)c(O)c1)C(=O)O	0.611
O=C(O)CCCC[C@@H]1SC[C@@H]2NC(=O)N[C@@H]21	0.604
COc1ccc2[nH]c([S+]([O-])Cc3ncc(C)c(OC)c3C)nc2c1 (stereo not given)	1.2
C1N2CN3CN1CN(C2)C3	0.452
CCN(CC)CCOC(=O)c1ccc(N)cc1	0.634
NS(=O)(=O)c1cc(C(=O)O)c(NCc2ccco2)cc1Cl	0.841
Cc1cc2c(s1)Nc1ccccc1N=C2N1CCN(C)CC1	0.803
CC[C@]12C=CCN3CC[C@@]4(c5cc([C@@]6(C(=O)OC)C[C@@H]7C[C@@H](C(C)(F)F)CN(Cc8c6[nH]c6ccccc86)C7)c(OC)cc5N(C)[C@H]4[C@@](O)(C(=O)OC)[C@@H]1OC(C)=O)[C@@H]32 [Vinflunine Tartrate]	0.556
CN[C@@H]1[C@H](O[C@H]2[C@H](O[C@H]3[C@H](O)[C@@H](O)[C@H](N=C(N)N)[C@@H](O)[C@@H]3N=C(N)N)O[C@@H](C)[C@]2(O)C=O)O[C@@H](CO)[C@H](O)[C@H]1O	0.69
O=C(NC(Cc1cc(=O)[nH]c2ccccc12)C(=O)O)c1ccc(Cl)cc1 (stereo not given) [Rebamipide]	0.942
O=C(OCc1ccccc1)c1ccccc1	0.596
CC1(C)O[C@@H]2C[C@H]3[C@@H]4CCC5=CC(=O)CC[C@]5(C)[C@@]4(F)[C@@H](O)C[C@]3(C)[C@]2(C(=O)CCl)O1	0.844
Cc1c2oc3c(C)ccc(C(=O)N[C@@H]4C(=O)N[C@H](C(C)C)C(=O)N5CCC[C@H]5C(=O)N(C)CC(=O)N(C)[C@@H](C(C)C)C(=O)O[C@@H]4C)c3nc-2c(C(=O)N[C@@H]2C(=O)N[C@H](C(C)C)C(=O)N3CCC[C@H]3C(=O)N(C)CC(=O)N(C)[C@@H](C(C)C)C(=O)O[C@@H]2C)c(N)c1=O	0.0533
NC(=O)c1cn(Cc2c(F)cccc2F)nn1 [Rufinamide (Banzel)]	0.955
CCCCCCOC(=O)NC(=N)c1ccc(NCc2nc3cc(C(=O)N(CCC(=O)OCC)c4ccccn4)ccc3n2C)cc1	0.473

SMILES	normalized DsRed fluorescence
CC(C)(CO)[C@@H](O)C(=O)NCCCO	0.653
COC(=O)Nc1nc2cc(Sc3ccccc3)ccc2[nH]1	0.601
NS(=O)(=O)c1cc(C2(O)NC(=O)c3ccccc32)ccc1Cl (stereo not given)	0.584
c1ccc(CN(CC2=NCCN2)c2ccccc2)cc1	0.762
CN(C)CCC[C@@]1(c2ccc(F)cc2)OCc2cc(C#N)ccc21	0.762
Cc1[nH]c(=O)c(C#N)cc1-c1ccncc1	0.797
CNC(C)C1CCC(N)C(OC2C(N)CC(N)C(OC3OCC(C)(O)C(NC)C3O)C2O)O1 (stereo not given)	0.522
COc1cc2c(cc1OC)C(=O)C(CC1CCN(Cc3ccccc3)CC1)C2 (stereo not given)	0.564
Cc1cc(NS(=O)(=O)c2ccc(N)cc2)no1	0.744
CN1CCC(OC(c2ccccc2)c2ccccc2)CC1	1.1
Cc1ncc(CO)c(CO)c1O	0.816
CC(=O)OCC(=O)[C@@]1(O)CC[C@H]2[C@@H]3CCC4=CC(=O)CC[C@]4(C)[C@H]3[C@@H](O)C[C@@]21C	0.595
OCc1ccccc1O	0.713
COCCc1ccc(OCC(O)CNC(C)C)cc1 (stereo not given)	0.587
CCc1nc(N)nc(N)c1-c1ccc(Cl)cc1	0.879
CCCCCCCN(CC)CCCC(O)c1ccc(NS(C)(=O)=O)cc1 (stereo not given) [Ibutilide fumarate]	0.737
N=C(N)N1CCc2ccccc2C1	0.808
CC[N+](C)(C)Cc1ccccc1Br	0.523
C=CC[C@@H]1/C=C(\C)C[C@H](C)C[C@H](OC)[C@H]2O[C@@](O)(C(=O)C(=O)N3CCCC[C@H]3C(=O)O[C@H](/C(C)=C/[C@@H]3CC[C@@H](O)[C@H](OC)C3)[C@H](C)[C@@H](O)CC1=O)[C@H](C)C[C@@H]2OC	1.59
CC(=O)OCC(=O)[C@@]1(O)CC[C@H]2[C@@H]3CCC4=CC(=O)CC[C@]4(C)[C@@]3(F)[C@@H](O)C[C@@]21C	0.642
